Ba CapD inh: inhibitors of Bacillus anthracis CapD enzyme | purified CapD enzyme, fluorescence intensity read-out; active compounds read low | z-score (concentration not given with the values) | AID 492967 | hit rate 0.23% among 140,000; in the data active = z-score mostly below about -2.9, no sharp cut-off; inactive = mostly above about -1.9
The depositor's hits bear a star. The sample as a whole holds a higher share of hits than the screen did.

SMILES | Ba CapD inh
O=C1CCCC2=C1C(c1ccncc1)Nc1ccccc1N2 (stereo not given) | -1.7
N=C1S/C(=C/c2ccc(-c3ccccc3C(=O)O)o2)C(=O)N1c1nccs1 | -2.1
Cc1ccn2c(NC(=O)/C=C/c3ccccc3)c(-c3ccccc3)nc2c1 | -0.53
c1ccc(-c2noc(CSc3nc4ccccc4[nH]3)n2)cc1 | -0.55
COc1ccc(N/C(C)=C/C(=O)c2ccccc2)cc1 | -1.1
Cc1ccc(NCc2c(C)[nH]c3ccccc3c2=O)cc1C | -0.56
COc1ccc(/C=N/NC(=O)Cc2c[nH]c3ccccc23)c(O)c1 | -0.46
O=C1N=c2ccccc2=C1N=Nc1c(O)[nH]c2ccccc12 | -0.04
CCOC(=O)c1c(C)n(C)c2c1cc(OC(=O)c1ccccc1OC)c1ccccc12 | -0.23
COc1cc(C(=O)CN2C(=O)c3ccccc3C2=O)c(OC)cc1Br | 0.6
CCCOc1ccc(CC(=O)NC(C)CC)cc1OC (stereo not given) | 0.085
CCCNC(=O)Cn1nc(C)c2sc3ccccc3c2c1=O | -5.8*
CCNc1ccc([N+](=O)[O-])cc1 | -4.5*
CC1C/C(=C\C=C\N(C)C)C(=O)/C(=C/C=C/N(C)C)C1 (stereo not given) | -2.5
CN=C(Nc1ccc(Cl)cc1)c1cccnc1 | -0.42
O=C(COC(=O)c1c2c(nc3ccccc13)CCC2)NC1CC1 | 21
O=c1cc(O)c2sc3nc(-c4ccco4)cc(C(F)(F)F)c3c2[nH]1 | -6.2*
CCOC(=O)C1=C(C)NC2=C(C(=O)C(C(=O)OC)C(C)C2)C1c1ccccc1 (stereo not given) | -0.43
O=C(/C=C/n1cc(C(F)(F)F)cc(Cl)c1=S)c1ccc(Cl)cc1 | -0.3
CCS(=O)(=O)c1ccc(-c2csc(-c3ccccn3)n2)c(Cl)c1Cl | 0.21
CC(C)(C)C(=O)/C=C/c1ccco1 | -0.38
COc1ccc(S(=O)(=O)N(C)c2ccc(C(N)=O)cc2)cc1OC | 0.18
COc1ccc(CN2CCCCCC2)cc1 | 0.38
CN(C)c1ccc(/C=C2\SC(=S)NC2=O)cc1 | -0.34
N#CC(C(=O)c1ccco1)=C1SCCCS1 | -2
SMILES | Ba CapD inh
Cc1ccc(N/C=C/c2onc(-c3ccccc3Cl)c2C#N)cc1C | 1.2
COC(=O)c1cccc(NC(=O)/C(=C\c2ccc3c(c2)OCO3)NC(=O)c2ccccc2OC)c1 | 4.3
COc1ccccc1C(=O)OC1CCN(C)CC1 | 0.055
N#CC(C#N)=C(N)/C(C#N)=C/c1ccc(-c2cccc(C(=O)O)c2)o1 | -4*
CCOC(=O)COc1ccc(S(=O)(=O)N2CCN(Cc3ccc4c(c3)OCO4)CC2)cc1 | 0.22
O=C(O)CN1C(=O)/C(=C\c2cc([N+](=O)[O-])cc(Br)c2O)SC1=S | -7.9*
Cc1ccc2c(=O)c(C(=O)c3cccc(Cl)c3)cn(CC(=O)NCC3CCCO3)c2n1 (stereo not given) | -2.1
CCCCNC(=O)c1cc(S(=O)(=O)N2CCCC(C)C2)ccc1F (stereo not given) | 0.21
CC(CNS(=O)(=O)c1ccc(-n2cccn2)cc1)c1ccccc1 (stereo not given) | 0.3
COC(=O)C(=C/C=C/N1CCCCC1)C(=O)OC | -4.8*
CN1C(=O)/C(=c2/[nH][nH]c(=O)/c2=C\C=C\c2ccccc2)C(=O)c2ccccc21 | -5.2*
Cn1cncc1S(=O)(=O)/C(C#N)=N/Nc1ccc(OC(F)(F)F)cc1 | -2.7
Cc1cc(/C=C2\C(=O)NC(=S)N(c3ccccc3)C2=O)c(C)n1-c1cccc([N+](=O)[O-])c1 | -0.94
O=C(CSc1nc2ccc(NC(=O)c3ccccc3C(=O)O)cc2s1)Nc1ccc(F)cc1 | -0.29
Cc1ccc(S(=O)(=O)N2C=CC3C(=O)C(Br)CCC32)cc1 (stereo not given) | -1
COc1ccc(N(C(=O)C(F)(F)F)C(C(=O)NC2CCCCC2)c2ccc(C)o2)cc1 (stereo not given) | 0.71
N#C/C(=N\O)C(=O)c1ccco1 | -4.6*
O=S(=O)(NC1CCCc2ccccc21)c1cccs1 (stereo not given) | -1.7*
N=C1S/C(=C/c2ccco2)C(=O)N1c1nccs1 | -4.3*
O=C1c2sc3nnc(-c4ccccc4)c(=O)n3c2C(=O)N1c1ccc(Br)cc1 | 0.3
N/C(=N\OCc1c(F)cccc1Cl)c1ccc(Cl)cc1 | -0.55
C=CCn1c(O)c(C=Nc2ccccc2)sc1=S | -2.7
Cc1nc2ccccc2c(C(=O)OCC(=O)Nc2ccc(Cl)cc2F)c1C | -0.03
CCOC(=O)c1c(NC(=O)Cn2nc([N+](=O)[O-])c(Cl)c2C)sc2c1CCC(C)C2 (stereo not given) | -0.17
N#CC1=C(N)N(c2sc3c(c2C#N)CCCCC3)C2=C(C(=O)CCC2)C1c1cccnc1 (stereo not given) | -0.06
SMILES | Ba CapD inh
Cc1ccccc1-n1c(O)c(C2=c3cc(Br)ccc3=NC2=O)sc1=S | -0.15
O=C(COC(=O)c1ccc(O)cc1O)c1ccccc1 | -0.14
CC(=O)C1SC(N)=C(C#N)C1c1ccc(Cl)c(Cl)c1 (stereo not given) | -0.19
Cn1c2ccccc2c2c(C(=O)N3CCCCC3)cn(C3CCCC3)c(=O)c21 | -0.77
FC(F)(F)c1cccc(-n2c(-c3ccco3)n[nH]c2=S)c1 | -0.17
CCOc1ccc(-n2c(=S)sc3c(=O)n(-c4ccc(C)cc4)c(=S)[nH]c32)cc1 | -1
O=C(O)CN(CC(=O)O)S(=O)(=O)c1ccccc1 | -0.2
O=c1ccc2cc3c([nH]c4ccc(Br)cc43)oc-2c1O | -7.8*
Cc1ccc(N2C(=O)C(O)=CC2(O)c2ccccc2)cc1 (stereo not given) | -1.1
O=C(O)c1ccc(Nc2nccc(Nc3ccccc3C(=O)O)n2)cc1 | 13
COc1ccc(CCNC(=O)c2c(C)cc(=O)oc2C)cc1OC | 0.43
Cc1cc(/C=C2\C(=O)NC(=O)N(c3ccc(F)cc3)C2=O)c(C)n1-c1cccc(C(=O)O)c1 | -1.6
NC(=NC(=O)c1cccs1)c1cccs1 | -2.2
O=C1OC/C(=C(/O)c2ccccc2)C1=O | -3.1
CN(C)/C=C/C=C1\CC/C(=C\C=C\N(C)C)C1=O | -7.3*
O=C1CC(=O)c2c1cccc2[N+](=O)[O-] | -2.2
CC(C)SC1=NSC2=NC(=O)/C(=C\c3ccc(-c4cccc(C(=O)O)c4)o3)C(=N)N21 | -13*
O=C(O)C1SCCN1C(=O)c1ccc(Cl)cc1 (stereo not given) | 0.075
CCOC(=O)c1c(/N=c2\oc3ccc(Cl)cc3cc2C(N)=O)sc2c1CCCC2 | -0.15
CCOC(=O)C1CCCCN1S(=O)(=O)c1ccc2[nH]c3c(c2c1)CCCC3 (stereo not given) | 0.73
CCOC(=O)c1c[nH]c(=S)[nH]1 | 0.14
CCOC(=O)c1sc(NC(=O)c2cccc(OC)c2)nc1-c1ccccc1 | 0.62
CCCN(CCC)C(=O)Cn1c(=O)n(CCC(=O)NCCc2ccccc2)c(=O)c2ccccc21 | 0.53
CSc1sc2ccccc2[n+]1C | 0.51
CN(Cc1ccccc1)S(=O)(=O)c1ccc(C(=O)Nc2nc3ccc4ccccc4c3s2)cc1 | 2.4
SMILES | Ba CapD inh
C=C(C)CSC1=C(C#N)C2(CCCCC2)C(C#N)C(=O)N1 (stereo not given) | -0.15
N#Cc1cnn(-c2ccccc2)c1C(F)(F)F | -0.05
Cc1c(C#N)c(O)n(CCO)c(=O)c1N=Nc1cccc(C(=O)O)c1 | -8.3*
COCCNC(=S)c1ccc(N(C)C)cc1 | -4.9*
O=C(O)c1cc(=O)c2cc(Br)ccc2o1 | 0.56
CCc1ccc(N2C(=O)c3sc4nnc(C)c(=O)n4c3C2=O)cc1 | -2.1*
Cc1ccc(/C=C2\N=C(c3ccc(C4=N/C(=C\c5ccc(C)o5)C(=O)O4)cc3)OC2=O)o1 | -0.43
